Tau FP inhib: tau fibrillization inhibition (FP); 0.39% of 280,000 active; K18 P301L tau heparin fibrillization, Alexa594 FP, 6 h; Potency, µM (series often up to 57.7 µM), inactives show top-dose activity, negative = inhibition, most hits filed as inhibitors; P10636; AID 1468; note: nearly all actives have a fitted effect of over 55% in size
Target sequence (P10636 561-689 P618L limits assumed): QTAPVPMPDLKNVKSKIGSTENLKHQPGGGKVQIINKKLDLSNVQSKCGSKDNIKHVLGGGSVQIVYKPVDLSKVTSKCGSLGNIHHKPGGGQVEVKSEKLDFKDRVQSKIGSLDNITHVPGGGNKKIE
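Human tau K18 […] P301L fragment, 15 uM unlabeled plus 0.24 uM Alexa 594-labeled tau (final), with compound and 20 uM heparin in 100 mM sodium acetate pH 7; 6 hr at 37 C, then Alexa 594 FP read.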
Luc counter: counter-screen: inhibitors of Kinase-Glo firefly luciferase; Potency, µM (titrated, usually from 38.3 µM), inactives show at the top dose activity change, negative = inhibition, usual class: inhibitors; Kinase-Glo luciferase, ATP luminescence, 8 min; Q27757; 0.28% of 200,000 active; note: nearly all actives have a fitted effect of over 60% in size
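Luminescence was the read-out, taken after 8-minute incubation at ambient temperature. Luciferase turned over luciferin with 10 uM ATP in imidazole pH 7.2 buffer containing KCl, MgCl2, Tween 20 and BSA.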
NPSR antag: antagonists of human neuropeptide S receptor cAMP signaling. Q6W5P4. AID 1461. CHO-NPSR cells, cAMP TR-FRET, antagonist mode. Potency, µM (series often up to 38.3 µM), for the others: at the top dose activity change, negative = inhibition, actives largely listed as inhibitors. 1% of 220,000 active; note: nearly all actives have a fitted effect of over 50% in size
Target sequence (Q6W5P4 whole entry, looked up): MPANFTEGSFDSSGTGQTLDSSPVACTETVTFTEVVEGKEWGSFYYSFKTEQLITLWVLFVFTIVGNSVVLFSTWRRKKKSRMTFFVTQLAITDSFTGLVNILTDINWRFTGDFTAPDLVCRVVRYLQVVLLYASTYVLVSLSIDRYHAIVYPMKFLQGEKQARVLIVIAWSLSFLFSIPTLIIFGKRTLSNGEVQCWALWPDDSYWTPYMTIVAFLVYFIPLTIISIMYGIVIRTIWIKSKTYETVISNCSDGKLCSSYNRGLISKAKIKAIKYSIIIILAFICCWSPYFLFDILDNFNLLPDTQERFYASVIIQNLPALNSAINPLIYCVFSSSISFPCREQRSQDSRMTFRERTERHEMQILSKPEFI
Tau fluor counter: counter-screen for tau fibril formation inhibitors; tau K18 P301L Alexa594 fluorescence, heparin fibrillization; Potency, µM (highest dose often 57.7 µM), inactives show at the top dose activity change, negative = decrease; 0.93% of 280,000 active; note: nearly all actives have a fitted effect of over 55% in size
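Human K18 P301L tau (15 uM unlabeled plus 0.24 uM Alexa 594-labeled, final) in 100 mM sodium acetate pH 7 was mixed with compound and 20 uM heparin and incubated 6 hr at 37 C.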
Tau fibril ThT: inhibitors of human tau fibril formation, thioflavin T binding; recombinant tau K18 P301L, heparin-induced fibrillization, ThT fluorescence; Potency, µM (highest dose often 57.4 µM), for inactives: top-dose activity, negative = inhibition, usual class: inhibitors; 2.1% of 270,000 active; AID 1460; note: nearly all actives have a fitted effect of over 55% in size
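Fibril formation assay: tau K18 P301L at 15 uM with trace Alexa 594 label, heparin inducer 20 uM, pH 7 sodium acetate buffer, 37 C for 6 hr; endpoint ThT signal.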
The depositor's hits bear a star; ? = inconclusive; / = no result given; [ ] = remark or other dose. Hits are enriched below; roughly 3.3% of the tested compounds scored in any of these assays. Calls come from the whole dose curve; as a rule, active = well fitted curve in the direction sought with a large enough effect; inconclusive = small, poorly fitted or top-dose-only effect, or another doubt; inactive = no such curve, though single readings can be large; an effect the other way counts as inactive or inconclusive. % is set by controls: 0 for no effect and ±100 for the full control effect; potency is the fitted concentration of half-maximal effect.

SMILES	Tau FP inhib	Luc counter	NPSR antag	Tau fluor counter	Tau fibril ThT
Cc1ccc(C)c(Nc2nn3c(=O)c4ccc(C(=O)NCc5ccccc5)cc4nc3s2)c1	14.0%	/	/	0.2%	?
CC(=O)OCCCNc1cc(Sc2ccc(Cl)cc2)c2nonc2c1[N+](=O)[O-]	?	-2.4%	?	?	8.91µM*
O=C(O)C(Cc1ccccc1)N1C(=O)/C(=C/c2cccc3ccccc23)SC1=S (stereo not drawn)	-6.1%	0.6%	-8.3%[46.1 µM]	-16.1%	20µM*
CCN(CC)c1ccc(NC(=O)c2sc3ccccc3c2Cl)cc1	2.5%	/	/	?	0.891µM*
COc1cc(OC)cc(C(=O)Nc2nnc3n2CCS3)c1	-1.9%	/	/	-0.4%	-3.9%
COc1ccc(S(=O)(=O)Nc2nc3ccccc3nc2Nc2ccc3c(c2)OCO3)cc1	2.6%	-0.9%	-2.8%	?	?
O=C(Nc1ccc(Cl)cc1)Nc1ccc(N2CCOCC2)cc1	14.4%	3.9%	-11.8%[46.1 µM]	?	?
N[C@H](C(=O)O)[C@H](O)C(=O)O	-0.7%	-1.5%	-7.6%[46.1 µM]	-1.0%	-3.6%
O=C1NC(=S)S/C1=C\c1coc2ccccc2c1=O	-8.3%	-1.7%	-33.0%	-4.1%	7.94µM*
COc1cc(N=Nc2ccccc2C(=O)O)ccc1O	0.9%	/	?	-12.3%	7.08µM*
Fc1cccc2sc(Nc3nc4cc5c(cc4s3)OCO5)nc12	-2.3%	1.1%	-38.4%	7.94µM*[quencher]	7.94µM*
COc1ccc(Nc2cc(C(=O)NC3CCC(C)CC3)c3ccccc3n2)cc1OC (stereo not drawn)	2.7%	/	/	?	-14.6%
C[n+]1cccc2ccc3c(c21)OC(N)=C(C#N)C3c1ccccc1 (stereo not drawn)	-5.5%	/	-1.5%	-1.8%	/
O=S(=O)(NCCc1csc(-c2cccc(F)c2)n1)c1cc(F)ccc1F	-1.6%	/	/	-21.8%	-3.4%
CC(=O)NN1C(=O)/C(=C/c2ccc(Br)o2)SC1=S	?	1.0%	-15.1%[46.1 µM]	?	15.8µM*
CCC(=O)Nc1nc(C)c(-c2csc(Nc3ccc(S(=O)(=O)Nc4cc(C)on4)cc3)n2)s1	12.3%	2.6%	0.0%[46.1 µM]	-20.9%	-15.9%
CCOc1ccc(CNC(=O)c2oc3c(c2C)-c2nn(Cc4cccc(Cl)c4)cc2CC3)cc1	2.7%	/	/	-12.5%	?
O=C1OCCN1C(=O)[C@H]1[C@H](c2ccc(F)cc2)C(c2cccc(Cl)c2)=NN1c1ccccc1	-10.4%	0.6%[39.9 µM]	/	?	-4.0%
Cc1nc(NC(=O)c2ccccc2)sc1-c1csc(NCCc2ccccc2)n1	?	7.3%	-10.4%[46.1 µM]	15.8µM*[quencher]	15.8µM*
Cc1cc(C(=O)COC(=O)c2cccnc2Cl)c(C)n1CC1CCCO1 (stereo not drawn)	0.2%	10µM*	1.9%	-3.8%	-15.2%
Cc1cccc(OCC(=O)Nc2nc3ccc([N+](=O)[O-])cc3s2)c1C	-1.0%	-1.9%	-14.4%[46.1 µM]	-19.1%	-14.8%
Cc1ccc(/C=C(\C#N)C(=O)NC(C)C)o1	3.1%	6.0%	-3.6%	2.5%	4.5%
COc1cccc(N2CCN(C(=O)c3cc4c(s3)-c3c(C)cccc3OC4)CC2)c1	13.5%	/	/	-27.3%	?
CC(C)(C)c1ccc(/C=N/NC(=O)Cc2c[nH]c3ccccc23)cc1	-13.9%	-4.1%	?	14.1µM*[quencher]	?
O=C1Nc2cc3c(cc2C1=O)sc1ccccc13	5.9%	/	-3.0%	?	1.12µM*
SMILES	Tau FP inhib	Luc counter	NPSR antag	Tau fluor counter	Tau fibril ThT
COc1cc(OC)cc(C(=O)Nc2ccc(S(=O)(=O)Nc3onc(C)c3C)cc2)c1	-2.1%	/	/	-29.6%	?
C=CCn1c(N)c(C(=O)NCC2CCCO2)sc1=S (stereo not drawn)	-6.3%	-0.3%	-5.6%[46.1 µM]	-0.5%	0.3%
CC(C)(C)/C(O)=C(/C#N)c1nc2ccccc2[nH]1	-3.3%	-3.8%	-10.9%[46.1 µM]	-15.3%	-14.3%
Cn1nnc2c(NCc3c(F)cccc3F)ncnc21	-6.8%	/	/	-1.0%	-2.2%
CCC(C)n1c(=N)c(S(=O)(=O)c2ccc(C)cc2)cc2c(=O)n3cc(C)ccc3nc21 (stereo not drawn)	-0.7%	/	/	-10.8%	6.0%
Oc1ccccc1/C=N/NC(=S)NC1CC2C=CC1C2 (stereo not drawn)	5.3%	/	18.1%	?	-0.5%
O=C(CSc1nc(-c2ccc(F)cc2)cc(C(F)(F)F)n1)NCCc1ccccc1	-6.9%	/	/	-22.5%	-4.7%
O=C1c2cccc3c([N+](=O)[O-])ccc(c23)C(=O)N1c1ccc(Cl)cn1	-8.8%	-5.2%	5.01µM*	?	?
O=[N+]([O-])c1ccccc1Nc1c2ccccc2nc2ccccc12	5.0%	0.7%	-17.0%	?	-1.0%
Cc1cc(N2CCC(C)CC2)nc2ccc(NC(=O)/C=C/c3cccc(Cl)c3)cc12	24.1%	/	/	14.1µM*[quencher]	6.31µM*
COc1ccccc1[C@H]1C(c2cccc(Cl)c2)=NN(c2ccccc2)[C@@H]1CO	?	-5.2%[39.9 µM]	/	20µM*[quencher]	-17.2%[81.4 µM]
COc1ccc(S(=O)(=O)Nc2cc3c(cc2NCc2ccccc2)n(C)c(=O)n3C)cc1OC	-6.8%	/	/	?	?
Cc1cc(C)cc(NC(=O)C(Cc2ccccc2)N2Cc3ccccc3C2=O)c1 (stereo not drawn)	-5.9%	/	/	-5.5%	1.7%
COc1ccccc1NC(=O)c1sc2nc(C)c(C(=O)Nc3ccc(C)cc3C)c(-c3ccc(Br)cc3)c2c1N	-22.1%	/	/	-10.6%	-9.4%
Nc1ncnc2c1ncn2[C@@H]1O[C@H](COP(=O)(O)OP(=O)(O)O)[C@@H](O)[C@H]1O	-2.2%	5.01µM*	/	-0.6%	4.3%
COc1ccccc1C(=O)Nc1ccc2nc(N3CCC(C)CC3)cc(C)c2c1	17.7%	/	/	7.94µM*[quencher]	8.91µM*
CCOc1cc(C2C(C(=O)OC)=C(C)NC3=C2C(=O)c2ccccc23)cc(Cl)c1O (stereo not drawn)	?	/	/	7.94µM*[quencher]	?
O=C1C2C(C(=O)N1/N=C/c1cc(Br)cc([N+](=O)[O-])c1O)C1C=CC2C12CC2 (stereo not drawn)	-1.2%	0.1%	-18.1%[46.1 µM]	-18.0%	7.94µM*
CC(C)CC1=NN2C(=N)/C(=C\c3coc4ccccc4c3=O)C(=O)N=C2S1	?	-0.4%	-55.1%	?	31.6µM*
Cc1ccc(C(=O)Nc2nc3ccccc3s2)s1	-11.0%	12.6µM*	-38.8%[46.1 µM]	-25.1%	-9.2%
COc1ccc2c(c1)[N+](=O)C(/C(C)=N/NC(N)=S)=C(C)[N+]2=O	/	-5.3%[7.66 µM]	/	/	/
